High-throughput results deposited in PubChem BioAssay by several laboratories.
Compounds with a hit are over-represented: about 27% of the library has one in this group of screens.
CYP2C19 activ = human CYP2C19 activators, primary screen, biochemical, luminescence; AID 1025, 2008; recombinant CYP2C19, luciferin-H EGE luminescence; active compounds read high; 0 = fully inhibited enzyme, 1 = untreated enzyme; activation factor at 5 µM; Cytochrome P450 2C19 (Homo sapiens), P33261; 96,000 tested, under 10 active;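 active = activation factor of at least 2 at 5 µM in the primary screen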
EphB4 ephrin blk = EphB4-ephrin-B2 interaction antagonists, primary screen, biochemical, TNYL-RAW peptide probe, fluorescence polarization. Ephrin type-B receptor 4 (Homo sapiens), P54760. EphB4 LBD / TNYL-RAW-Alexa532 peptide. inhibition, % at 7 µM. actives 0.15% (n = 97,000);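 active = inhibition above the screen-wide mean inhibition plus 3 SD, cut at about 15% in these data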
CYP2C19 inh = blockers of cytochrome P450 2C19 activity – biochemical, luminescence, ADME assay, primary screen | actives 21% (n = 96,000) | P33261 | inhibition, % at 5 µM | AID 778, 2007 | CYP2C19 Supersomes, luciferin-H EGE luminescence, 30 min;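 active = CYP2C19 inhibition above a set limit at 5 µM in the primary screen, cut at about 50% in these data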
CYP2C9 inh = blockers of cytochrome P450 2C9 activity – biochemical, luminescence, ADME assay, primary screen; CYP2C9 Supersomes, luciferin-H conversion; AID 777, 2007; actives 20% (n = 96,000); inhibition, % at 5 µM; P11712;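 active = blocking of liver enzyme CYP2C9 beyond about 50% at 5 µM, limit read from the data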
Target sequence (P11712 whole entry, looked up): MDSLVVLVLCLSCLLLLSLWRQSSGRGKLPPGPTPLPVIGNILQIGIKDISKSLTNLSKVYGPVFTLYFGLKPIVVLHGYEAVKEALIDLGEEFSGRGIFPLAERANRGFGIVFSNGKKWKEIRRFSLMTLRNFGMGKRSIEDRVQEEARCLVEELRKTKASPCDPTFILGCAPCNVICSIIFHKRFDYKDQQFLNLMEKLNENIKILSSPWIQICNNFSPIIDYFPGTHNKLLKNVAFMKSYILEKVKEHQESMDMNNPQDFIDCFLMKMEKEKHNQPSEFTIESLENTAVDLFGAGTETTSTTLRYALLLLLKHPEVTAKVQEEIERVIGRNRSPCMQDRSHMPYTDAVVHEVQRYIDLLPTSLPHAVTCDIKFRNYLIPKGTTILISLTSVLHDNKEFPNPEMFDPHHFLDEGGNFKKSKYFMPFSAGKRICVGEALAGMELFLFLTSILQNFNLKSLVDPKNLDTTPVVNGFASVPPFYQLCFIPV
CYP2C9 act = human CYP2C9 activators, primary screen, biochemical, luminescence | Cytochrome P450 2C9 (Homo sapiens), P11712 | recombinant CYP2C9, luciferin-H conversion; active compounds read high; factor 1 = untreated enzyme, 0 = blocked | activation factor at 5 µM | actives 1.4% (n = 96,000) | AID 1024, 2008;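 active = activation factor of 2 or more for CYP2C9 at a 5 µM dose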
Of the large screens only hits and unclear results are named; the others gave an inactive call.

CC(NC(=O)CSc1nnc(-c2cccc(S(=O)(=O)N3CCCCC3)c2)o1)C12CC3CC(CC(C3)C1)C2 (stereo unspecified)	CYP2C19 inh 68.1, CYP2C9 inh 91.4
OCC1(C2=NOC(O)(C(F)(F)F)C2)CCCCC1 (stereo unspecified)	none
CCOc1ccc(C(C)NC(=O)CCC(=O)O)cc1 (stereo unspecified)	none (no result: EphB4 ephrin blk)
c1ccc(CN2CCN(c3nc4ccccc4c4ccccc34)CC2)cc1	CYP2C9 inh 92
O=C(OCC(=O)N1CCCCC1)c1cc2ccccc2cc1O	CYP2C19 inh 75.9
Cc1ccc(C)c(N2CCN(S(=O)(=O)c3ccc4c(c3)OCCO4)CC2)c1	CYP2C19 inh 81.0, CYP2C9 inh 89.6
O=C(Nc1ccn(Cc2c(F)c(F)cc(F)c2F)n1)c1ccc(COc2cc(Cl)ccc2Cl)o1	none
CCOC(=O)c1nc(C)n(-c2ccc(Cl)cc2)n1	none
Cc1ccc(C(=O)N2CCN(c3ccc(Cl)cc3)CC2)cc1	CYP2C19 inh 54.2, CYP2C9 inh 51.4
O=C(OC1CCS(=O)(=O)c2sccc21)c1ccccc1 (stereo unspecified)	CYP2C19 inh 56
CC(C)(C)c1ccc(S(=O)(=O)N2CCCC2C(=O)NC2=NCCS2)cc1 (stereo unspecified)	CYP2C9 inh 76
COCc1n[nH]c(=S)n1-c1ccccc1	none
Cc1ccc(S(=O)(=O)/N=C(\N)Nc2nc(C)c3ccc(C)cc3n2)cc1	none
O=c1c(/C=C(\O)c2ccccc2)nc2ccccc2n1-c1ccccc1	none
COCc1c(C(=O)OCC(=O)N2c3ccccc3CC2C)oc2ccccc12 (stereo unspecified)	CYP2C19 inh 52.9
COc1ccc(CCNC(=O)CSc2nc(N)c(C#N)c(-c3cccs3)c2C#N)cc1OC	none
Cc1ccc(NC(=O)CCC(=O)OC(C(=O)c2ccc(C)c(C)c2)c2ccccc2)c(C)c1 (stereo unspecified)	none
CCN1CCCC1CNC(=O)Cn1cc2c(n1)CCC(C)C2 (stereo unspecified)	none (no result: EphB4 ephrin blk)
CCOC(=O)C1C(C#N)=C(N)OC(C)=C1c1ccncc1 (stereo unspecified)	CYP2C19 inh 79.9, CYP2C9 inh 89.9
O=C1c2ccccc2C(Nc2cccnc2)N1Cc1ccc2c(c1)OCO2 (stereo unspecified)	CYP2C19 inh 57 (no result: EphB4 ephrin blk)
Cc1ccc(N2CCN(C(=O)CCc3nc4ccccc4[nH]3)CC2)c(C)c1	CYP2C19 inh 84, CYP2C9 inh 72
COc1cccc(C2C(C#N)=C(N)OC3=C2C(=O)CCC3)c1OC(=O)c1ccco1 (stereo unspecified)	none
CNC(=O)c1ccccc1NC(=O)c1ccc(C)c(S(=O)(=O)N2CCCCC2)c1	CYP2C19 inh 70, CYP2C9 inh 62
CSc1cccc(NC(=O)/C=C/c2ccc(Cl)cc2)c1	none
Fc1ccc(CSc2nncn2NC/C=C/c2ccccc2)cc1	CYP2C19 inh 69.0
COC(=O)c1ccc(NC(=O)CSc2nncn2C)cc1	none
COc1ccc(Cc2nnc(SCC(=O)c3ccccc3)o2)cc1	CYP2C19 inh 77, CYP2C9 inh 79
Cc1c(C)n(CC(O)CN2CCCCC2)c2ccccc12 (stereo unspecified)	none
CCOCCCNC(=O)C(c1ccc(Cl)cc1)N1CCN(C(=O)c2ccco2)CC1 (stereo unspecified)	none
CCc1nnc(NC(=O)CSc2nnc(-c3ccoc3C)n2-c2ccccc2)s1	CYP2C19 inh 94, CYP2C9 inh 83
COc1ccc(Cn2nnnc2C(c2cccs2)N2CCN(c3ccc([N+](=O)[O-])cc3)CC2)cc1 (stereo unspecified)	CYP2C19 inh 63, CYP2C9 inh 73
COC(=O)c1ccc(C)c(NS(=O)(=O)c2ccc3c(c2)OCCO3)c1	CYP2C19 inh 91.3, CYP2C9 inh 62.3
O=C(CN(c1ccccc1)S(=O)(=O)c1ccccc1[N+](=O)[O-])NN=C1CCCCCCC1	CYP2C19 inh 64
CCC1CCCCN1Cc1nc2c(c(=O)n(C)c(=O)n2C)n1CCCc1ccccc1 (stereo unspecified)	none (no result: EphB4 ephrin blk)
COc1ccc(S(=O)(=O)N2CN(Cc3ccco3)c3nc4ccccc4nc32)cc1	CYP2C19 inh 69.8, CYP2C9 inh 53.9
CCN(CCCn1c(SCC#N)nc2ccccc2c1=O)c1ccccc1	CYP2C19 inh 77, CYP2C9 inh 93
CCOc1ccc(OCC)c(-c2c(=O)n(OCc3ccccc3C(=O)OC)c3ccccc3[n+]2[O-])c1	none
CCOC(=O)c1nn(-c2cccc(Cl)c2)c2nc(CC(C)C)c(C#N)c(=O)n12	none (no result: CYP2C19 activ, CYP2C19 inh, CYP2C9 inh, CYP2C9 act)
Cc1nc2c(-c3ccccc3)c(C)nn2c(C)c1CCC(=O)NC(C)CCc1ccco1 (stereo unspecified)	CYP2C19 inh 52
CC(Cc1ccccc1)N/C=C1/CC(=O)NC1=O (stereo unspecified)	none
CCCCNS(=O)(=O)c1ccc2nc(SCC(=O)N3CC(C)OC(C)C3)[nH]c2c1 (stereo unspecified)	CYP2C9 inh 55.4
CCOC(=O)c1cnn(-c2sc(C(=O)OCC)c(C)c2C(=O)OCC)c1N	none (no result: CYP2C19 activ, CYP2C19 inh, CYP2C9 inh, CYP2C9 act)
COC(=O)[C@H](CCSC)NC(=O)N1CCN(Cc2ccccc2)CC1	none
Cc1c(C(=O)NCc2ccc3c(c2)OCO3)oc2ccc(S(=O)(=O)N3CCCCC3)cc12	CYP2C9 inh 59
O=C(NC(CO)c1ccccc1)c1ccco1 (stereo unspecified)	none
Cc1ccc(C)c(NC(=O)CSc2nnc(CCCCCNC(=O)OC(C)(C)C)o2)c1	none
COC(=O)c1ccccc1NC(=O)c1ccc(COc2ccc(C)c(C)c2)o1	CYP2C19 inh 52
O=C(COc1ccccc1)N1CCN(S(=O)(=O)c2cccs2)CC1	CYP2C19 inh 64.2 (no result: EphB4 ephrin blk)
COc1ccccc1C(=O)Oc1ccc(C(C)C)cc1	none
COc1ccccc1CN(Cc1nc2ccccc2c(=O)[nH]1)S(=O)(=O)c1ccc(C)cc1	CYP2C19 inh 70, CYP2C9 inh 74
O=C(COC(=O)CCc1c[nH]c(=O)[nH]1)Nc1ccccc1	none
Cc1csc2nc(CCNS(=O)(=O)c3cccs3)cn12	CYP2C19 inh 70
COc1ccccc1Nc1nc(N)nc(CN2CCN(c3ccccc3)CC2)n1	none
CCOc1cc(C(=S)N2CCN(C)CC2)ccc1OCC(=O)N1CCOCC1	none
COC(=O)c1nc2ccc(C)cn2c1F	none
COc1ccc(S(=O)(=O)NCCSCc2ccco2)cc1OC	CYP2C19 inh 59.6, CYP2C9 act 2.2
COc1ccc(C(=O)CSc2nnc(-c3cccnc3)n2Cc2ccco2)cc1	CYP2C19 inh 53, CYP2C9 inh 57
CC1(C(=O)NCc2cccnc2)CCC(=O)N1Cc1cccs1 (stereo unspecified)	CYP2C19 inh 51.5 (no result: EphB4 ephrin blk)
COc1ccc(NC(=O)CSc2nc(C)cc(C)n2)cc1	CYP2C19 inh 87
O=C(O)CN(c1ccccc1F)S(=O)(=O)c1ccccc1	none
CC(=O)NS(=O)(=O)c1ccc(NS(=O)(=O)c2ccc(F)cc2)cc1	CYP2C9 inh 59.2
CCN(CC)C(=O)CSc1nc(N)c2c3c(sc2n1)CC(C)CC3 (stereo unspecified)	CYP2C19 inh 56.2, CYP2C9 inh 53.9
N#CCCN1CCN(Cn2c3ccccc3c3ccccc32)CC1	none
CCCc1[nH]nc2c1C(Cc1ccccc1)C(C#N)=C(N)O2 (stereo unspecified)	CYP2C19 inh 67.9
